The source of these data is PubChem BioAssay (NCATS).

Values joined by “and” are separate entries in the source; they are usually repeats but may differ in a detail not shown here. Equal values may be shown once. Records with an inconclusive call do not appear. Active and inactive are the calls of the source. The call rests on the fitted dose curve; in most records, active means well fitted inhibition curve with a large enough effect; inconclusive means small, poorly fitted or top-dose-only effect; inactive means flat fitted curve, though single readings scatter.
On the % scale 0 is the no-effect control and ±100 the full control effect; potency means the concentration at half of the fitted maximal effect.

This test concerns HEK293. The test is described as follows: Cytotoxic Profiling of Annotated Libraries Using Quantitative High-Throughput Screening (AID 1296008). Further: nearly all actives have a fitted effect of over 60% in size. Particulars: Five cell lines viability, CellTiter-Glo ATP luminescence, 48-72 h; max response: stronger effect = lower value. An outline of the steps: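 Cytotoxicity was measured as CellTiter-Glo ATP luminescence, read after 10 min at room temperature. Compound treatment of the cells lasted 48 or 72 hr at 37 degrees Celsius in a qHTS format.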
(Cellular ATP, detected with luciferase, serves as a proxy for viable cell number.)
In the case of `CC(NCc1ccc2c(c1)nc(NC(=O)c1ccc(-c3cn[nH]c3)s1)n2CC(C)(C)O)C(C)(C)C` (stereo not given), the Potency was 132 nM (active).

`NC1(Cc2ccc(Cl)cc2)CCN(c2ncnc3[nH]ccc23)CC1`: the Potency was 1.66 µM (active) and 6.51 µM (active). On the same count and under the same terms, under `CN1CCN(Cc2ccc(NC(=O)Nc3ccc(Oc4cc(NC(=O)C5CC5)ncn4)cc3)cc2C(F)(F)F)CC1` stands 184 nM (active); under `CN(C)CC=CC(=O)Nc1cc2c(Nc3ccc(F)c(Cl)c3)ncnc2cc1O[C@H]1CCOC1`, 1320 nM (active). The same measure, in the same setting: under `CC(C)(C)c1cc(NC(=O)Nc2ccc(-c3cn4c(n3)sc3cc(OCCN5CCOCC5)ccc34)cc2)no1` stands 1.18 µM (active) and 5.8 µM (active). `COc1ccc(C=Cc2cc(OC)c(OC)c(OC)c2)cc1O`: the max response is -79.1% (inactive).

Regarding `CN1CC[C@@H](c2c(O)cc(O)c3c(=O)cc(-c4ccccc4Cl)oc23)[C@@H](O)C1`, the Potency is 148 nM (active).

For the molecule `COc1cc(-c2nn(C3CCC(N4CCN(C(C)=O)CC4)CC3)c3ncnc(N)c23)ccc1NC(=O)c1cc2ccccc2n1C` (stereo not given), the max response was -12.7% (inactive). As for `O=C(NC1CCNCC1)c1[nH]ncc1NC(=O)c1c(Cl)cccc1Cl`, the Potency is 264 nM (active). As for `Cc1cn2cc(C(=O)N(C)CCO)cc(N[C@@H]3CCOc4cccc(C)c43)c2n1`, the max response was -7.53% (inactive) and -5.18% (inactive). As for `O=C(c1ccc(Nc2nccc(-c3cc4ccccc4s3)n2)cc1)N1CCC(N2CCCC2)CC1`, the Potency is 5260 nM (active). Still for that read-out and setting: to `Cc1ccc(S(=O)(=O)Nc2cc(Cl)ccc2C(=O)Nc2nc(-c3ccccc3)cs2)cc1` belongs 11800 nM (active); to `C#Cc1cccc(Nc2ncnc3cc(OC)c(OCCCCCCC(=O)NO)cc23)c1`, 1.05 µM (active) and 4.61 µM (active); to `Cc1nc2ccc(CN(C)c3ccc(C(=O)N[C@@H](CCC(=O)O)C(=O)O)s3)cc2c(=O)[nH]1`, 47.3 nM (active).

For `Cc1cc(N2CCOCC2)cc2[nH]c(-c3c(NC[C@@H](O)c4cccc(Cl)c4)cc[nH]c3=O)nc12`, the Potency is 2.96 µM (active) and 7.31 µM (active).
